Assay results as given in PubChem BioAssay (EPA / NIEHS).
Inconclusive results are not listed. The source made the active and inactive calls. Rule for the calls: active = hit-call score of the fitted dose curve at least 0.9, where 1 is the maximum; inconclusive = response in the unintended direction; inactive = score below 0.9.

Experiments:
[1] = molecular target: human Phosphodiesterase 10 (PDE10), PDE10A (gene 10846) (UniProt Q9Y233); assay: NVS_ENZ_hPDE10: NovaScreen (NVS) Enzymatic Assay for human Phosphodiesterase 10 (PDE10) (AID 2283195)
Sequence of human Phosphodiesterase 10 (PDE10), PDE10A (gene 10846) (Q9Y233 whole entry, looked up): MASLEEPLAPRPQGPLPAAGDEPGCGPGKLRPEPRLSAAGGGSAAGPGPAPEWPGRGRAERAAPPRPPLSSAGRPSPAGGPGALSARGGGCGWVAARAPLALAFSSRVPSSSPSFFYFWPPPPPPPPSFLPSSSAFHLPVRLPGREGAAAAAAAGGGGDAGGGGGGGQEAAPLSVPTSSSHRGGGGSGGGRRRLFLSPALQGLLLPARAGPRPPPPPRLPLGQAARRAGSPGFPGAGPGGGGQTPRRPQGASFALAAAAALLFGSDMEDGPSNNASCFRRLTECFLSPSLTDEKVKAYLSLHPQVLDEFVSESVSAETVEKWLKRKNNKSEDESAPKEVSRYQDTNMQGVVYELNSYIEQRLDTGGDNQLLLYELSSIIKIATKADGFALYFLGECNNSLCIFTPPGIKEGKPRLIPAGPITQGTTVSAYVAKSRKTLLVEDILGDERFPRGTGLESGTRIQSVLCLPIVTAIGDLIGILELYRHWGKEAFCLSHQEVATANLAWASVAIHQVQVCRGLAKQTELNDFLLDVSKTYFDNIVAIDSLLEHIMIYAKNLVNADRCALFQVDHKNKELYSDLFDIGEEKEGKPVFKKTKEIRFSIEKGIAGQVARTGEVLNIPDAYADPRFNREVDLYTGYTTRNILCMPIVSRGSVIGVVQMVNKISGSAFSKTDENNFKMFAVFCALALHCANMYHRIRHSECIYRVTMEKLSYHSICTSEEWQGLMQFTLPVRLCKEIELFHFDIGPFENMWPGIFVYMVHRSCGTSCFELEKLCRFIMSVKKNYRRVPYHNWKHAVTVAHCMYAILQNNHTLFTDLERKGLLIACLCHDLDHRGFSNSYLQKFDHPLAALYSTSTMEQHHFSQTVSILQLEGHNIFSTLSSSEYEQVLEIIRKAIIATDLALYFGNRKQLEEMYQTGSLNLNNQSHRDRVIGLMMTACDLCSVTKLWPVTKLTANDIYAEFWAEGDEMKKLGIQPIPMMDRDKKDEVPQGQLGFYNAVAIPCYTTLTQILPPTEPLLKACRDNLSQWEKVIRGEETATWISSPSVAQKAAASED
Method in brief: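 Recombinant human PDE10 with fluorescent substrate, 1 h, product separated by electrophoretic mobility shift. Loss of enzyme activity fitted against DMSO; initial screen 25 uM in duplicate, actives run to 50 uM maximum.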

[2] = molecular target: human Protein Phosphatase, Mg2+/Mn2+ Dependent 1A (PPM1A), PPM1A (gene 5494) (UniProt P35813); assay: NVS_ENZ_hPPM1A: NovaScreen (NVS) Enzymatic Assay for human Protein Phosphatase, Mg2+/Mn2+ Dependent 1A (PPM1A) (AID 2283198)
Sequence of human Protein Phosphatase, Mg2+/Mn2+ Dependent 1A (PPM1A), PPM1A (gene 5494) (P35813 whole entry, looked up): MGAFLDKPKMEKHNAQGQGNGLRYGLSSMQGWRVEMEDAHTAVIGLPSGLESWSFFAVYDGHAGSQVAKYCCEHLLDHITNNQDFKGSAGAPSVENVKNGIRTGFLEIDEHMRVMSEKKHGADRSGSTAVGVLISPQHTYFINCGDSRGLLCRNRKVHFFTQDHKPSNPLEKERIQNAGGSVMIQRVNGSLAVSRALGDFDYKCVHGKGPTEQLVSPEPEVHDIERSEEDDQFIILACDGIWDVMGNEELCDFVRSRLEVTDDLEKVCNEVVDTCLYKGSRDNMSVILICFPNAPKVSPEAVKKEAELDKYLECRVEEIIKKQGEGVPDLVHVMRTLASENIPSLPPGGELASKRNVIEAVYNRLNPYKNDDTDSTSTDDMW
Method in brief: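 Cell-free recombinant PPM1A phosphatase assay with fluorescent substrate, read 1 h after dosing by electrophoretic mobility shift. Chemicals screened in duplicate at 25 uM, then in concentration-response up to 50 uM; loss of activity versus DMSO.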

[3] = molecular target: human Protein Tyrosine Phosphatase Non-receptor Type 1 (PTPN1), PTPN1 (gene 5770) (UniProt P18031); assay: NVS_ENZ_hPTPN1: NovaScreen (NVS) Enzymatic Assay for human Protein Tyrosine Phosphatase Non-receptor Type 1 (PTPN1) (AID 2283201)
Sequence of human Protein Tyrosine Phosphatase Non-receptor Type 1 (PTPN1), PTPN1 (gene 5770) (P18031 whole entry, looked up): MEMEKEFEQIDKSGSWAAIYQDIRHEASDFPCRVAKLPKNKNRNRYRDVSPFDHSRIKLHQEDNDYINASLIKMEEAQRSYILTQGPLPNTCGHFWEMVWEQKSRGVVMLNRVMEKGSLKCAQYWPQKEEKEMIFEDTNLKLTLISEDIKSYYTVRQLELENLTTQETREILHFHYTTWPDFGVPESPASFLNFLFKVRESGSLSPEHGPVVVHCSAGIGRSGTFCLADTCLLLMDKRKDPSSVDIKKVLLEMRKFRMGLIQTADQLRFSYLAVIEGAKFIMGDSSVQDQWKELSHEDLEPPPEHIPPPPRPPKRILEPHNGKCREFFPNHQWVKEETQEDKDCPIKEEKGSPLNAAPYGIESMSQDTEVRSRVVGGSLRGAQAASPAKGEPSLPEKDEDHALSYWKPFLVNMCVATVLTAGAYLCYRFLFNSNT
Method in brief: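 Cell-free fluorogenic-substrate activity assay on recombinant enzyme, read 1.33 h after dosing by fluorescence and electrophoretic mobility shift; loss of signal vs DMSO baseline. Primary screen in duplicate at 25 uM, hits then run in concentration-response up to 50 uM.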

[4] = molecular target: Tyrosine-protein phosphatase non-receptor type 12 (Homo sapiens) (UniProt Q05209); assay: NVS_ENZ_hPTPN12: NovaScreen (NVS) Enzymatic Assay for human Protein Tyrosine Phosphatase Non-receptor Type 12 (PTPN12) (AID 2283204)
Method in brief: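 Single-concentration duplicates (25 uM) preceded singleton concentration-response up to 50 uM for chemicals passing threshold. Cell-free recombinant PTPN12 activity was read 1.33 h after dosing via fluorescence after mobility-shift separation; loss of signal versus DMSO.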

[5] = molecular target: Tyrosine-protein phosphatase non-receptor type 13 (Homo sapiens) (UniProt Q12923); assay: NVS_ENZ_hPTPN13: NovaScreen (NVS) Enzymatic Assay for human Protein Tyrosine Phosphatase Non-receptor Type 13 (PTPN13) (AID 2283205)
Method in brief: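 Cell-free assay of recombinant human PTPN13 with a fluorescent substrate, product separated by electrophoretic mobility shift and read 0.5 h after dosing. Primary screen at 25 uM in duplicate, then concentration-response up to 50 uM. Loss of signal fitted against DMSO.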

[6] = molecular target: human Protein Tyrosine Phosphatase Receptor Type M (PTPRM), PTPRM (gene 5797) (UniProt P28827); assay: NVS_ENZ_hPTPRM: NovaScreen (NVS) Enzymatic Assay for human Protein Tyrosine Phosphatase Receptor Type M (PTPRM) (AID 2283215)
Sequence of human Protein Tyrosine Phosphatase Receptor Type M (PTPRM), PTPRM (gene 5797) (P28827 whole entry, looked up): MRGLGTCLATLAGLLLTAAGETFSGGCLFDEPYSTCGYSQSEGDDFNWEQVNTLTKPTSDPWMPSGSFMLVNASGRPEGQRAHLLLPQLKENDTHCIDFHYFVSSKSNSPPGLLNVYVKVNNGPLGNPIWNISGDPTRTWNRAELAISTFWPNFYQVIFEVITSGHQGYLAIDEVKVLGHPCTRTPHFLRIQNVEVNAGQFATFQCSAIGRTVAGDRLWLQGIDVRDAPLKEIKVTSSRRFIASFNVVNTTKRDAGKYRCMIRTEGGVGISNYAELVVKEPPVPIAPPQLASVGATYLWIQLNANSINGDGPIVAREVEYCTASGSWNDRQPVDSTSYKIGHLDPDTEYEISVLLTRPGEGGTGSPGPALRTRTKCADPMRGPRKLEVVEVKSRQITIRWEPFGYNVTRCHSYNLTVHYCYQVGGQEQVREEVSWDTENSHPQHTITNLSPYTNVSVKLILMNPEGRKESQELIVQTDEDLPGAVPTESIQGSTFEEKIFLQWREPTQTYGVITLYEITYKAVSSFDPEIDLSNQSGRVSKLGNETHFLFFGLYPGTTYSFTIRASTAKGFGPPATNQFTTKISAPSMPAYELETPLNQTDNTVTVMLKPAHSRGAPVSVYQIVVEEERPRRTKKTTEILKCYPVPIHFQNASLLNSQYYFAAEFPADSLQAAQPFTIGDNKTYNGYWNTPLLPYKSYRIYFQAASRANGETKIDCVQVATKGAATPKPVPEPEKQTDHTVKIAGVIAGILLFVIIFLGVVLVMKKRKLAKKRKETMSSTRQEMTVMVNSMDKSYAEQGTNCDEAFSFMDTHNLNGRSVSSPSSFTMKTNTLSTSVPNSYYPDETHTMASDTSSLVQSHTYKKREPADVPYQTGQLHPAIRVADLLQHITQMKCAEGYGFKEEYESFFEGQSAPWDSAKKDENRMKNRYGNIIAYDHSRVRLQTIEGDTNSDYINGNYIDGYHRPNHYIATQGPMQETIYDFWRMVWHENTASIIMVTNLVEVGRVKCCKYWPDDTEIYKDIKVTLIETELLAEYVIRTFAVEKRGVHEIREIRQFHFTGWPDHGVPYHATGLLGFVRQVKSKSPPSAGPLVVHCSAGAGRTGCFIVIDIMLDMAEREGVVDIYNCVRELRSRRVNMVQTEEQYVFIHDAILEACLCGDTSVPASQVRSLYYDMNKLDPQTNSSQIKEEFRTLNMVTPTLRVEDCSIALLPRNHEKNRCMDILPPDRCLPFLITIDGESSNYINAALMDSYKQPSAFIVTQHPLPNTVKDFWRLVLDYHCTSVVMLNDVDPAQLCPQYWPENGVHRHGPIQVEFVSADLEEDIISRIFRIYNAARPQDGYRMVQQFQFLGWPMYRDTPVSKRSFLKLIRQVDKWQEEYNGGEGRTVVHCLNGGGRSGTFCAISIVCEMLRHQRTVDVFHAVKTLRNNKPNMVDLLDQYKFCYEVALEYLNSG
Method in brief: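 Cell-free recombinant PTPRM with fluorogenic substrate; product separated from substrate by electrophoretic mobility shift and read by fluorescence, 1.33 h after dosing. Primary screen single concentration (25 uM) in duplicate; actives retested in concentration series; loss of signal versus DMSO.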

[7] = molecular target: human Phosphodiesterase 5 (PDE5), PDE5A (gene 8654) (UniProt O76074); assay: NVS_ENZ_hPDE5: NovaScreen (NVS) Enzymatic Assay for human Phosphodiesterase 5 (PDE5) (AID 2283194)
Method in brief: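 Recombinant human PDE5 with specific substrate, read 1 h after dosing by fluorescence with electrophoretic mobility-shift separation of substrate and product. Initial single-concentration duplicate screen at 25 uM, actives followed in concentration series; loss of activity versus DMSO.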

[8] = molecular target: human Phosphoinositide 3-kinase alpha (PI3Ka), PIK3CA (gene 5290) (UniProt P42336); assay: NVS_ENZ_hPI3Ka: NovaScreen (NVS) Enzymatic Assay for human Phosphoinositide 3-kinase alpha (PI3Ka) (AID 2283196)
Sequence of human Phosphoinositide 3-kinase alpha (PI3Ka), PIK3CA (gene 5290) (P42336 whole entry, looked up): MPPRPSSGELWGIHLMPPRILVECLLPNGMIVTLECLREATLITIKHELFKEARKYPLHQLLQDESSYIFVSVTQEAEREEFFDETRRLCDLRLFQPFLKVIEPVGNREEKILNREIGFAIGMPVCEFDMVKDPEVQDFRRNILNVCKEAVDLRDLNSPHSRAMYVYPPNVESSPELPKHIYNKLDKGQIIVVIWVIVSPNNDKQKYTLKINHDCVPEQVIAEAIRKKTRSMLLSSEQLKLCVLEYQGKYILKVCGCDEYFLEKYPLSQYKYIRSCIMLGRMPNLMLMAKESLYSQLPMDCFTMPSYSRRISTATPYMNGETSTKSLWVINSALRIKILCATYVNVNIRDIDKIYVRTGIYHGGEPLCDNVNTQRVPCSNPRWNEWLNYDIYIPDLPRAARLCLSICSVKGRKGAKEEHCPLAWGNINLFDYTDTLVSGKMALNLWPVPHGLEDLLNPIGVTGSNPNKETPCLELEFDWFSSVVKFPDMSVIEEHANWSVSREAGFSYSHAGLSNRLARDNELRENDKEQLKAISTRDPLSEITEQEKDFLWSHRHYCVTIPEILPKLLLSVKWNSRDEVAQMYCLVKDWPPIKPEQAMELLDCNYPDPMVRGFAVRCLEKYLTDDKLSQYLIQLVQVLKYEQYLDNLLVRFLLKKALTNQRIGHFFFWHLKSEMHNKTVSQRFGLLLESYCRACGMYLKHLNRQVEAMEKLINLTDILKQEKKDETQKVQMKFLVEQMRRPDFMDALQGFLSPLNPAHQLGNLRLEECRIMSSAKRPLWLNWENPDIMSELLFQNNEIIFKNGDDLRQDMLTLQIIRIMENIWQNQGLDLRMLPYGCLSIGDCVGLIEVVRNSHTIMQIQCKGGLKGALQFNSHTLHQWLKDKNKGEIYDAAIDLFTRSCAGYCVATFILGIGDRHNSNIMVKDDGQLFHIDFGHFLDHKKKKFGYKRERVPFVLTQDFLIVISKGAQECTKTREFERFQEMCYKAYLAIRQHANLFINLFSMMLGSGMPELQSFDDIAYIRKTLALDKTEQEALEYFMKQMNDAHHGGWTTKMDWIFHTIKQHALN
Method in brief: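 Fluorescence/mobility-shift readout of substrate conversion by recombinant enzyme, 1 h post-dosing. Primary screen in duplicate at 25 uM; actives (e.g. ≥30% inhibition) retested in singleton concentration-response, top concentration 50 uM.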

[9] = molecular target: Tyrosine-protein phosphatase non-receptor type 14 (Homo sapiens) (UniProt Q15678); assay: NVS_ENZ_hPTPN14: NovaScreen (NVS) Enzymatic Assay for human Protein Tyrosine Phosphatase Non-receptor Type 14 (PTPN14) (AID 2283206)
Method in brief: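 Cell-free recombinant human PTPN14 with fluorescent substrate, read 0.5 h after dosing by fluorescence and electrophoretic mobility shift separating substrate from product. Primary screen at 25 uM in duplicate; hits run to 50 uM maximum; loss of signal versus DMSO.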

[10] = molecular target: human Protein Tyrosine Phosphatase Receptor Type F (PTPRF), PTPRF (gene 5792) (UniProt P10586); assay: NVS_ENZ_hPTPRF: NovaScreen (NVS) Enzymatic Assay for human Protein Tyrosine Phosphatase Receptor Type F (PTPRF) (AID 2283213)
Method in brief: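 Cell-free fluorescence enzyme assay with recombinant protein and substrate; product separated by electrophoretic mobility shift. Read 1 h after dosing, single 25 uM duplicate screen, then concentration-response up to 50 uM; loss of signal vs DMSO.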

[11] = molecular target: human Sirtuin 1 (SIRT1), SIRT1 (gene 23411) (UniProt Q96EB6); assay: NVS_ENZ_hSIRT1: NovaScreen (NVS) Enzymatic Assay for human Sirtuin 1 (SIRT1) (AID 2283219)
Method in brief: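 Cell-free recombinant SIRT1 with a fluorescent substrate; substrate and product separated by electrophoretic mobility shift and read by fluorescence intensity, 1 h after dosing. Primary screen at 25 uM in duplicate; hits re-run in concentration-response up to 50 uM, relative to DMSO.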

[12] = molecular target: human SRC Proto-Oncogene, Non-receptor Tyrosine Kinase (SRC), SRC (gene 6714) (UniProt P12931); assay: NVS_ENZ_hSRC: NovaScreen (NVS) Enzymatic Assay for human SRC Proto-Oncogene, Non-receptor Tyrosine Kinase (SRC) (AID 2283223)
Method in brief: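 Cell-free kinase activity assay with fluorescent substrate, product separated by electrophoretic mobility shift, read 1 h after dosing. Duplicate single point at 25 uM, then concentration-response up to 50 uM; loss of signal versus DMSO.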

[13] = molecular target: Serine/threonine-protein phosphatase PP1-alpha catalytic subunit (Homo sapiens) (UniProt P62136); assay: NVS_ENZ_hPPP1CA: NovaScreen (NVS) Enzymatic Assay for human Protein Phosphatase 1 Aatalytic subunit Alpha (PPP1CA) (AID 2283200)
Method in brief: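 Recombinant enzyme activity read by fluorescence with electrophoretic mobility shift separating substrate from product, 1.33 h after dosing; loss of signal vs DMSO baseline. Primary screen in duplicate at 25 uM; actives retested in concentration-response up to 50 uM.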

[14] = molecular target: Tyrosine-protein phosphatase non-receptor type 11 (Homo sapiens) (UniProt Q06124); assay: NVS_ENZ_hPTPN11: NovaScreen (NVS) Enzymatic Assay for human Protein Tyrosine Phosphatase Non-receptor Type 11 (PTPN11) (AID 2283202)
Sequence of Tyrosine-protein phosphatase non-receptor type 11 (Homo sapiens) (Q06124 whole entry, looked up): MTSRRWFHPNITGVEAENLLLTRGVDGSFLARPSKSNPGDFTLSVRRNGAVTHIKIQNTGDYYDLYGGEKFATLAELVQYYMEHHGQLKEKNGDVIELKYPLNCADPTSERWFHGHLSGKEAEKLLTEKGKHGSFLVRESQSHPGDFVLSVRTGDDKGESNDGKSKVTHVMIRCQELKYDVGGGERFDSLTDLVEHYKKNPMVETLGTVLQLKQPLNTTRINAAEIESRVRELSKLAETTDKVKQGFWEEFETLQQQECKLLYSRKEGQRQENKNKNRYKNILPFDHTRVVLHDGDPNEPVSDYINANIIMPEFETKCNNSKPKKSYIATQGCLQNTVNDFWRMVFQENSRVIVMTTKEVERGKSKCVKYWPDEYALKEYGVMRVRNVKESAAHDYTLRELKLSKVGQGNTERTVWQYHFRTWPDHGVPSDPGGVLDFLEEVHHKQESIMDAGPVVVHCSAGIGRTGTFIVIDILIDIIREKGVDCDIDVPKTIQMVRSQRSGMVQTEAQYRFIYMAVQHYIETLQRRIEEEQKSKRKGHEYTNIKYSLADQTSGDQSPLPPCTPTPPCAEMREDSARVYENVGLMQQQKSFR
Method in brief: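 Recombinant human PTPN11 activity on a fluorescent substrate, with substrate/product separated by electrophoretic mobility shift; read 0.5 h after dosing, loss of signal vs DMSO. Duplicate 25 uM screen, then concentration-response up to 50 uM.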

[15] = molecular target: human Protein Tyrosine Phosphatase Non-receptor Type 6 (PTPN6), PTPN6 (gene 5777) (UniProt P29350); assay: NVS_ENZ_hPTPN6: NovaScreen (NVS) Enzymatic Assay for human Protein Tyrosine Phosphatase Non-receptor Type 6 (PTPN6) (AID 2283210)
Method in brief: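 Cell-free assay with recombinant PTPN6 expressed in SF9 cells, fluorescent substrate, product separated from substrate by electrophoretic mobility shift; read 1.33 hours after dosing. Primary screen in duplicate at 25 uM, actives retested in concentration series; DMSO baseline.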

[16] = molecular target: human Protein Tyrosine Phosphatase Non-receptor Type 9 (PTPN9), PTPN9 (gene 5780) (UniProt P43378); assay: NVS_ENZ_hPTPN9: NovaScreen (NVS) Enzymatic Assay for human Protein Tyrosine Phosphatase Non-receptor Type 9 (PTPN9) (AID 2283209)
Method in brief: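 Sf9-expressed enzyme in a cell-free assay, fluorescence read 1.33 h after dosing with mobility-shift separation of substrate and product. Tested at 25 uM in duplicate, then up to 50 uM; signal loss versus DMSO.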

[17] = molecular target: human Protein Tyrosine Phosphatase Receptor Type B (PTPRB), PTPRB (gene 5787) (UniProt P23467); assay: NVS_ENZ_hPTPRB: NovaScreen (NVS) Enzymatic Assay for human Protein Tyrosine Phosphatase Receptor Type B (PTPRB) (AID 2283211)
Method in brief: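 Recombinant human PTPRB with a fluorescent substrate, product separated by electrophoretic mobility shift; read 1 h after dosing. Primary screen in duplicate at 25 uM; actives then retested in concentration series; loss of signal versus DMSO.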

SMILES: CN(C)CCCN(C)CCCN(C)C
- outcome [1]: inactive

SMILES: CC(=O)OC1CC(C)OC(C)O1 (stereo not drawn)
- outcome [2]: inactive

SMILES: O=C(NS(=O)(=O)/C=C/c1cccs1)c1ccc(F)cc1Br
- outcome [3]: inactive
- outcome [4]: inactive

SMILES: NCCOCCOCCN
- outcome [3]: inactive

SMILES: CCCCOC(=O)CCCCC(=O)OCCCC
- outcome [1]: inactive
- outcome [5]: inactive
- outcome [6]: inactive

SMILES: COc1ccc(OC(F)(F)F)cc1CN[C@H]1CCCN[C@H]1c1ccccc1
- outcome [7]: inactive
- outcome [1]: inactive
- outcome [8]: inactive
- outcome [5]: inactive
- outcome [9]: inactive
- outcome [10]: inactive
- outcome [6]: inactive

SMILES: CS(=O)(=O)c1ccc([C@@H](C[C@H]2CCC(=O)C2)C(=O)Nc2cnccn2)cc1Cl
- AC50 [7]: 23.3 µM (active)

SMILES: CC1(C)C(=O)NC(=O)N1CO
- outcome [7]: inactive

SMILES: CSc1ccc(Oc2ccc(S(N)(=O)=O)cc2CN(C)C)cc1C
- outcome [2]: inactive

SMILES: CC(C)(O)c1ccc(CNC(=O)c2cccnc2Oc2ccc(F)cc2)cc1
- outcome [7]: inactive
- outcome [1]: inactive
- outcome [11]: inactive

SMILES: CCCCC(CC)COP(=O)(OCC(CC)CCCC)OCC(CC)CCCC (stereo not drawn)
- outcome [3]: inactive

SMILES: CCCCc1nc2cccnc2n1Cc1ccc(-c2ccccc2-c2nnn[nH]2)cc1
- AC50 [7]: 11.3 µM (active)
- AC50 [1]: 13 µM (active)
- outcome [12]: inactive

SMILES: Oc1ccccc1O
- outcome [7]: inactive

SMILES: CN(C)C(=O)NC1(c2ccccc2)CCN(CC[C@@]2(c3ccc(F)c(F)c3)CN(C(=O)c3ccccc3)CCO2)CC1
- AC50 [7]: 40 µM (active)
- outcome [8]: inactive
- outcome [13]: inactive
- outcome [14]: inactive
- outcome [15]: inactive

SMILES: Cc1ccc(C(C)(C)C)c(O)c1
- outcome [2]: inactive

SMILES: CCc1cc(C2=C(C(=O)O)N(c3ccccc3C(F)(F)F)S(=O)(=O)c3ccccc32)cc2c1OCO2
- outcome [7]: inactive
- outcome [1]: inactive

SMILES: CC(C)NCC(O)c1ccc(O)c(O)c1 (stereo not drawn)
- outcome [14]: inactive
- outcome [9]: inactive

SMILES: C/C=C/C=C/C(=O)O
- outcome [1]: inactive

SMILES: CCCCCCCCCCCCCCCCO
- outcome [2]: inactive

SMILES: O=C1c2c(O)cccc2Cc2cccc(O)c21
- outcome [8]: inactive

SMILES: CC(N)=O
- outcome [7]: inactive

SMILES: CCN(CC)CCOc1ccc(C(=C(Cl)c2ccccc2)c2ccccc2)cc1
- outcome [14]: inactive

SMILES: O=C(Oc1ccccc1)c1cccc(C(=O)Oc2ccccc2)c1
- outcome [16]: inactive

SMILES: O=C(O)CC(O)(CC(=O)O)C(=O)O
- outcome [16]: inactive

SMILES: CCCCC(CC)CO (stereo not drawn)
- outcome [17]: inactive

SMILES: CN(C)C(=O)NC1(c2ccccc2)CCN(CCC[C@]2(c3ccc(Cl)c(Cl)c3)CCCN(C(=O)c3ccccc3)C2)CC1
- outcome [10]: inactive

SMILES: O=C1NC(=O)C(c2ccccc2)(c2ccccc2)N1
- outcome [6]: inactive

SMILES: CC(=O)O
- outcome [12]: inactive

SMILES: CCCCCCCCCCCCCCOS(=O)(=O)O
- AC50 [12]: 37.1 µM (active)
